This is part of a sample that, as a whole, favours compounds with a hit. Of some 83,000 tested, about 20% had one in any assay.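 Cells were grown in 96-well plates and exposed to the test compound at a single concentration for 48 hours; results are reported as percent growth, with values below 10 considered active.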 Values without a mark were called inactive. The source made the active and inactive calls.

Our source for the growth values is PubChem BioAssay (NCI).

Among the test systems are RPMI-8226 leukemia; OVCAR-8 ovarian; OVCAR-5 ovarian; OVCAR-4 ovarian; SK-OV-3 ovarian; IGROV1 ovarian; OVCAR-3 ovarian; HS 578T breast; NCI/ADR-RES ovarian; T-47D breast; BT-549 breast; MCF7 breast; HCT-116 colon; HCC-2998 colon; KM12 colon; MDA-MB-435 melanoma; SW-620 colon.
Test in all cases: NCI-60 one-dose screen, 48 h (100 = growth as untreated, 0 = no growth, -100 = all killed)
Common to all, as to settings: 10 µM unless noted

As to `CC(=O)[C@H]1CCC/C=C/[C@@H]2C[C@H](O)C[C@H]2[C@H](O)/C=C/C(=O)O1`, the growth with RPMI-8226 leukemia was 14.2%; with OVCAR-8 ovarian, 11.3%; with OVCAR-5 ovarian, 32.3%; with OVCAR-4 ovarian it was 18.9%; with SK-OV-3 ovarian, 23.9%; with IGROV1 ovarian, -5.3% (active). Moreover, the growth was -31.1% (active) with OVCAR-3 ovarian; 36.9% with HS 578T breast; 3.11% (active) in the experiment with NCI/ADR-RES ovarian; -12.2% (active) in the experiment on T-47D breast; 9.71% (active) with BT-549 breast; 3.81% (active) in the experiment on MCF7 breast. The growth in the experiment on HCT-116 colon is -45.1% (active); with HCC-2998 colon, -23.3% (active); in the experiment on KM12 colon, -26.9% (active).
Turning to `CCOC(=O)c1nc2c3ccccc3ccn2c1C(=O)OCC`, the growth was 96.4% in the experiment with RPMI-8226 leukemia; 111% in the experiment with OVCAR-8 ovarian; 98% with OVCAR-5 ovarian; 107% in the experiment on OVCAR-4 ovarian; 109% in the experiment with SK-OV-3 ovarian; 96.5% in the experiment with IGROV1 ovarian. The growth is 106% in the experiment with OVCAR-3 ovarian; 96% in the experiment with NCI/ADR-RES ovarian; 98.2% in the experiment with T-47D breast; 103% in the experiment on BT-549 breast; 105% in the experiment with MDA-MB-435 melanoma; 95.9% in the experiment with MCF7 breast. Besides, the figures for the growth in the experiment on HCT-116 colon, in the experiment on HCC-2998 colon and in the experiment on KM12 colon were 104%, 103% and 100%, respectively.
Turning to `CCCCOc1ccc(/C=N/Nc2cc(C)nc3ccc(Br)cc23)cc1`, the growth was -15.9% (active) in the experiment on RPMI-8226 leukemia; 100% in the experiment with OVCAR-5 ovarian; 44% in the experiment on OVCAR-4 ovarian; 91.5% in the experiment with SK-OV-3 ovarian; 10% with IGROV1 ovarian; -53% (active) in the experiment on OVCAR-3 ovarian. In addition, the growth in the experiment with HS 578T breast was 86.8%; with NCI/ADR-RES ovarian, 83.8%; with T-47D breast it was 82.5%; in the experiment with BT-549 breast, 99%; in the experiment on MDA-MB-435 melanoma, -4.43% (active); with SW-620 colon, -70.5% (active). For the same molecule, the growth is -52.1% (active) in the experiment on MCF7 breast, -69.6% (active) in the experiment with HCT-116 colon, -53.9% (active) in the experiment with HCC-2998 colon and -4.11% (active) in the experiment on KM12 colon.
Consider `O=C1C=CC(=O)N1c1cccc(Cl)c1`, for which the growth is 95.6% in the experiment with RPMI-8226 leukemia; 111% in the experiment with OVCAR-5 ovarian; 108% in the experiment on SK-OV-3 ovarian; 117% in the experiment on IGROV1 ovarian; 90.1% with OVCAR-3 ovarian; 113% in the experiment with HS 578T breast. In addition, the growth in the experiment with NCI/ADR-RES ovarian is 98.3%; in the experiment with T-47D breast it was 93.7%; with BT-549 breast it was 108%; in the experiment on MDA-MB-435 melanoma, 101%; in the experiment with SW-620 colon it was 76%; in the experiment with MCF7 breast it was 112%. The growth was 89.7% in the experiment on HCT-116 colon, 104% in the experiment on HCC-2998 colon and 104% in the experiment with KM12 colon.
As to `CCOc1ccc(/C=N/Nc2cc(C)nc3ccc(Br)cc23)cc1`, the growth in the experiment on RPMI-8226 leukemia was 71.4%; with OVCAR-5 ovarian it was 89.2%; in the experiment on OVCAR-4 ovarian, 91.8%; with SK-OV-3 ovarian it was 90.8%; in the experiment with IGROV1 ovarian it was 96.2%; in the experiment on OVCAR-3 ovarian, 105%. In addition, the growth is 101% in the experiment on HS 578T breast; 81.8% in the experiment with NCI/ADR-RES ovarian; 89.2% in the experiment with T-47D breast; 91.3% in the experiment with BT-549 breast; 92.6% in the experiment on MDA-MB-435 melanoma; 55.2% in the experiment on SW-620 colon. The growth with MCF7 breast was 75.8%; in the experiment with HCT-116 colon it was 36.6%; in the experiment on HCC-2998 colon it was 100%; in the experiment with KM12 colon, 84.6%.
As for `O=C1Nc2cc(-c3cccc([N+](=O)[O-])c3)ccc2/C1=C/c1ccc[nH]1`, the growth with RPMI-8226 leukemia is 81.3%; in the experiment with OVCAR-8 ovarian it was 101%; in the experiment on OVCAR-5 ovarian it was 48.8%; in the experiment on OVCAR-4 ovarian, 45.4%; in the experiment with SK-OV-3 ovarian, 59.6%; with IGROV1 ovarian, 54.5%. Besides, the growth with OVCAR-3 ovarian was 70.6%; in the experiment on HS 578T breast, 102%; in the experiment on NCI/ADR-RES ovarian it was 99.2%; in the experiment on T-47D breast, -10.6% (active); in the experiment with MDA-MB-435 melanoma, 97.7%; in the experiment with MCF7 breast it was 16%. The values for the growth in the experiment on HCT-116 colon, with HCC-2998 colon and in the experiment on KM12 colon were 97.9%, 61% and 46.7%, respectively.
For the molecule `O=C(/C=C/c1c(-c2ccc(Cl)cc2)nn(-c2ccccc2)c1C(F)(F)F)c1ccc(Cl)cc1`, the growth in the experiment on OVCAR-8 ovarian was 77.8%; in the experiment on OVCAR-5 ovarian, 102%; with OVCAR-4 ovarian, 89%; in the experiment on SK-OV-3 ovarian, 82.7%; in the experiment with IGROV1 ovarian it was 102%; with OVCAR-3 ovarian, 95.3%. The growth was 92.2% in the experiment on HS 578T breast; 97.4% in the experiment on NCI/ADR-RES ovarian; 64.8% with T-47D breast; 97.4% with BT-549 breast; 97.9% in the experiment with MDA-MB-435 melanoma; 61.8% with MCF7 breast. For the same molecule, the growth was 63.4% in the experiment with HCT-116 colon, 103% in the experiment on HCC-2998 colon and 84.8% in the experiment on KM12 colon.
For `N#CC(C(=O)/C(=N/NC(=O)c1ccccc1O)C(C#N)c1ccccc1)c1ccccc1` (stereo not given), the growth in the experiment with OVCAR-8 ovarian was 52.3%; in the experiment with OVCAR-5 ovarian, 91.2%; with OVCAR-4 ovarian, 58.8%; in the experiment on SK-OV-3 ovarian, 45.9%; in the experiment with IGROV1 ovarian, 37.7%; with OVCAR-3 ovarian, 68.7%. For the same molecule, the growth in the experiment with HS 578T breast was 24.1%; in the experiment on NCI/ADR-RES ovarian, 44.5%; with T-47D breast, 24.9%; in the experiment with MDA-MB-435 melanoma, 24.1%; with SW-620 colon it was 80.2%; in the experiment with MCF7 breast, 55.3%. Moreover, the growth in the experiment on HCT-116 colon is 14.7%; in the experiment on HCC-2998 colon, 85.9%; in the experiment with KM12 colon, 46.5%.
As to `CCN(c1ccccc1)S(=O)(=O)c1cc([N+](=O)[O-])ccc1Cl`, the growth with RPMI-8226 leukemia was 43.8%; with OVCAR-5 ovarian, 67.4%; in the experiment with OVCAR-4 ovarian, 25.1%; with SK-OV-3 ovarian it was 55.3%; in the experiment with IGROV1 ovarian it was 54%; with OVCAR-3 ovarian, 74.7%. In addition, the growth with HS 578T breast is 82%; in the experiment on NCI/ADR-RES ovarian it was 42.2%; with T-47D breast, 26.6%; in the experiment on BT-549 breast, 49.4%; in the experiment with MDA-MB-435 melanoma it was 62.3%; with SW-620 colon, 46.3%. Besides, the growth was 52.6% in the experiment with MCF7 breast, 24.6% in the experiment with HCT-116 colon, 110% in the experiment on HCC-2998 colon and 54.1% with KM12 colon.
Consider `Cc1ncc(C(=O)Nc2ccc(CN3CCN(C)CC3)c(C(F)(F)F)c2)cc1C#Cc1cnc(N)cc1C#N`, for which the growth with RPMI-8226 leukemia is -7.94% (active); in the experiment with OVCAR-8 ovarian, -66.4% (active); in the experiment on OVCAR-5 ovarian, -94.1% (active); in the experiment with OVCAR-4 ovarian it was 30.2%; with SK-OV-3 ovarian, 20.6%; in the experiment with IGROV1 ovarian, 5.92% (active). Moreover, the growth in the experiment with OVCAR-3 ovarian was 39.5%; in the experiment with HS 578T breast, -18.2% (active); in the experiment with NCI/ADR-RES ovarian, -46.8% (active); in the experiment on T-47D breast, 57.8%; in the experiment with BT-549 breast, 38%; with SW-620 colon it was -57.4% (active). Besides, the growth in the experiment with MCF7 breast is -75.6% (active); in the experiment on HCT-116 colon it was -71.5% (active); in the experiment on HCC-2998 colon it was 54.5%; in the experiment with KM12 colon, -83.1% (active).
As for `C=CCn1c(-c2ccc(-c3nc4ccc(C)cc4[nH]3)cc2)n[nH]c1=S`, the growth with OVCAR-8 ovarian was 94.4%; in the experiment with OVCAR-5 ovarian, 101%; in the experiment on OVCAR-4 ovarian it was 90.4%; in the experiment on IGROV1 ovarian, 97.9%; in the experiment on OVCAR-3 ovarian, 112%; in the experiment on HS 578T breast it was 102%. Further, the growth is 108% with NCI/ADR-RES ovarian; 97.5% with T-47D breast; 100% in the experiment with BT-549 breast; 98.1% with MDA-MB-435 melanoma; 112% in the experiment on SW-620 colon; 82.8% in the experiment with MCF7 breast. In addition, the growth was 106% with HCT-116 colon, 108% with HCC-2998 colon and 105% in the experiment on KM12 colon.
`C#Cc1cccc(NC(=O)Nc2cccc(NC(=O)CCl)c2)c1`: the growth is 9.12% [8.25 µM] (active) in the experiment on RPMI-8226 leukemia; -7.18% [8.25 µM] (active) with OVCAR-8 ovarian; 12.8% [8.25 µM] in the experiment with OVCAR-5 ovarian; -35.9% [8.25 µM] (active) with OVCAR-4 ovarian; 59% [8.25 µM] in the experiment on SK-OV-3 ovarian; -57% [8.25 µM] (active) in the experiment on IGROV1 ovarian. Besides, the growth was -70.8% [8.25 µM] (active) in the experiment on OVCAR-3 ovarian; 29.6% [8.25 µM] in the experiment on HS 578T breast; -15.1% [8.25 µM] (active) in the experiment with NCI/ADR-RES ovarian; 27.8% [8.25 µM] in the experiment with T-47D breast; -39.8% [8.25 µM] (active) with MDA-MB-435 melanoma; -42.3% [8.25 µM] (active) in the experiment on SW-620 colon. In addition, the growth with MCF7 breast was 4.65% [8.25 µM] (active); in the experiment on HCT-116 colon, 2.24% [8.25 µM] (active); with HCC-2998 colon it was 93.6% [8.25 µM]; in the experiment with KM12 colon, 32.9% [8.25 µM].
